Shiga toxin inh: Shiga toxin inhibition; Vero cells, Shiga toxin protein synthesis inhibition reporter; inhibition, % at 38.7 µM; actives 9.2% (n = 290,000); AID 2315; in the data active means inhibition mostly above about 28%, no sharp cut-off; inactive means mostly below about 43%
Pf growth 48h: inhibits P. falciparum growth in the first generation, 48 h. P. falciparum luciferase growth in erythrocytes, 48 h. Potency, µM (titrated, usually from 28.7 µM), most hits filed as inhibitors. actives 5.9% (n = 310,000). AID 504832; active means well fitted inhibition curve with a large enough effect; inconclusive means small, poorly fitted or top-dose-only effect, or another doubt; inactive means no such curve, though single readings can be large or run the other way
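In quantitative HTS format, infected erythrocytes bearing luciferase-reporter parasites were treated for a single generation at 37 C. Luminescence after adding detection reagent served as the growth measure.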
CHX counter: affects cycloheximide protein synthesis inhibition readout, counter-screen | cell reporter, cycloheximide protein synthesis inhibition counterscreen | max response, % | actives 12% (n = 300,000); in the data active means max response mostly above about 13%, no sharp cut-off; inactive means mostly below about 14%; further: read at 38.3 µM for the half of the compounds with a filed dose
NS1 function inh: blocks influenza NS1 protein function. actives 0.4% (n = 270,000). Potency, µM (highest dose often 46.1 µM). AID 2326; further: actives are rising curves; nearly all actives have a fitted effect of over 50% in size
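S. cerevisiae expressing influenza A NS1, grown in glucose, washed, then diluted 1:100 into pH 6.0 -URA galactose medium with 23 nl compound. Growth recovery read as OD600; NS1-free strain serves as control.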
Pf growth 96h: inhibits malaria parasite growth, 96 h; P. falciparum luciferase reporter growth, 96 h; Potency, µM (series often up to 28.7 µM), most hits filed as inhibitors; actives 6.9% (n = 320,000); AID 504834; active means well fitted inhibition curve with a large enough effect; inconclusive means small, poorly fitted or top-dose-only effect, or another doubt; inactive means no such curve, though single readings can be large or run the other way
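Parasite growth measured via integrated firefly luciferase reporter in P. falciparum. Infected erythrocytes at 2% hematocrit, 0.05% parasitemia final were treated 96 hours at 37 C under 5% CO2, and luminescence was read.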
SARS PLpro yeast: SARS-CoV PLP inhibition in yeast. Potency, µM (highest dose often 32.9 µM), usual class: activators. AID 485353. actives 0.19% (n = 330,000). S. cerevisiae expressing SARS-CoV PLpro, growth rescue; further: nearly all actives have a fitted effect of over 55% in size
Of the large screens only hits and unclear results are named; the others gave an inactive call. In the library only some 21% were active in any assay of this set; here they are far more common. Unless noted, the call rests on the fitted dose curve.

COc1cccc(C(=O)N/N=C/c2cn[nH]c2-c2ccc(OC)cc2OC)c1	CHX counter 17
CCOC(=O)c1cc(C(=O)Nc2cccc(C)c2)nn1C	Shiga toxin inh 154.5, CHX counter 40.4
O=C(Nc1ccnc(-c2cccnc2)n1)c1ccc(Cl)c(Cl)c1	Pf growth 48h inconclusive, Pf growth 96h inconclusive
O=C(N/N=C\c1ccc(-c2ccc([N+](=O)[O-])cc2)o1)C1COc2ccccc2O1 (stereo not given)	none
Nc1ncccc1OCc1ccc(Br)cc1	Shiga toxin inh 77, CHX counter 71 (no result: NS1 function inh)
c1ccc(C2=Nn3c(nnc3-c3cccs3)SC2)cc1	none
CCOC(=O)CCCCC(=O)c1[nH]c(=O)[nH]c1Cn1ccnc1	Pf growth 48h 0.47µM, NS1 function inh inconclusive (no result: Pf growth 96h)
O=c1oc2ccccc2cc1-c1csc(NN=C2CCCCC2)n1	Shiga toxin inh 80.8, CHX counter 44.8
Cc1cc(F)ccc1NC(=O)CCc1c(C)nn(-c2ccc(N3CCCCC3)nn2)c1C	none
CNS(=O)(=O)c1cc(NC(C)=O)c(C)cc1C	none
N#Cc1ccc(CN2CCN(c3ccc(S(=O)(=O)N4CCCC4)cn3)CC2)cc1	Pf growth 48h inconclusive, Pf growth 96h inconclusive (no result: Shiga toxin inh, CHX counter, NS1 function inh)
COc1ccccc1N1CCN(C2CCCN(Cc3ccccc3OCCO)C2)CC1 (stereo not given)	Pf growth 48h inconclusive, Pf growth 96h 1.65µM, SARS PLpro yeast inconclusive
N#Cc1ccsc1NC(=O)COC(=O)c1ccc2ccccc2c1	Shiga toxin inh active, CHX counter 54.1
CCOC(=O)c1c[nH]c2nc(C)ccc2c1=O	none (no result: NS1 function inh)
Cc1sc2c(c1C)CN(Cc1ccncc1)CN2C(=O)c1ccco1	Shiga toxin inh 64.1, CHX counter 41.3, Pf growth 96h inconclusive (no result: Pf growth 48h)
Cc1[nH]c2ccccc2c1N=Nc1ccccc1F	Shiga toxin inh 52.8, CHX counter 24.4 (no result: NS1 function inh)
COc1ccc(-c2csc3ncnc(N4CCN(c5ccccc5O)CC4)c23)cc1	none (no result: SARS PLpro yeast)
Cc1cc(C[n+]2ncsc2N)c2ncccc2c1	none
N=C1S/C(=C\c2cn[nH]c2-c2ccc(F)cc2)C(=O)N1c1ccccc1F	CHX counter 20, NS1 function inh inconclusive, Pf growth 96h inconclusive
Cc1ccc(C)c(CN2C(=O)c3ccccc3Sc3ccc(C(=O)NCc4ccc5c(c4)OCO5)cc32)c1	none (no result: Pf growth 48h, NS1 function inh, Pf growth 96h, SARS PLpro yeast)
CC1CN(C(=O)c2cccc(COc3ccc(Br)cc3)c2)CC(C)O1 (stereo not given)	Shiga toxin inh 13, CHX counter 58
O=C(Nc1ccncc1)c1cc(S(=O)(=O)N2CCCC2)ccc1Cl	none (no result: Shiga toxin inh, Pf growth 48h, CHX counter, NS1 function inh, Pf growth 96h)
CCn1c(SCC(=O)Nc2cc(C)on2)nc2c(c1=O)SCC2	Pf growth 48h inconclusive, SARS PLpro yeast inconclusive
COc1ccc(S(=O)(=O)NCC(=O)N(CC(=O)NCC2CCCO2)c2ccccc2C)cc1 (stereo not given)	none
CCC(C)N(C(=O)CSc1ccc(NC(C)=O)cc1)C1CCS(=O)(=O)C1 (stereo not given)	none (no result: NS1 function inh)
NCCCC[C@@H](N)C(=O)O	none (no result: Pf growth 48h, NS1 function inh, Pf growth 96h, SARS PLpro yeast)
O=C(CCNS(=O)(=O)c1ccc(F)c(F)c1)NCCN1CCOCC1	none (no result: Shiga toxin inh, Pf growth 48h, CHX counter, NS1 function inh, Pf growth 96h)
Cc1ccc2nc(NC(=O)CN3C(=O)NC4(CCCCC4)C3=O)sc2c1	none (no result: Shiga toxin inh, CHX counter, NS1 function inh)
CC(C)c1ccc(C(=O)NCc2ccc(Cl)cc2)cc1	Shiga toxin inh 141, CHX counter 74
O=C(COc1cccc2c1CCN(Cc1ccccc1)C2=O)NCc1ccco1	Pf growth 48h inconclusive
Cc1ccnc(SCc2cn3c(C)cccc3n2)n1	CHX counter 26
CCC(=O)[C@@H](c1ccccc1)c1ccccn1	none (no result: Shiga toxin inh, Pf growth 48h, CHX counter, Pf growth 96h, SARS PLpro yeast)
CCOC(=O)Cn1cnc2sc(C(=O)OC)c(C)c2c1=O	Shiga toxin inh 25
CCCCCc1cc(=O)oc2c(C(CCN3CCCCC3)c3ccc4c(c3)OCO4)c(OC)cc(OC)c12 (stereo not given)	Pf growth 48h 10.4µM, Pf growth 96h 4.65µM
O=C(COC(=O)c1cccc(S(=O)(=O)NCc2ccccc2)c1)c1ccccc1	Shiga toxin inh 57, CHX counter 19
CCOC(=O)N1CCC(NC(=O)c2ccc(Cl)cc2)CC1	none
CC(=O)c1ccc(N2CCN(S(=O)(=O)c3cccc(S(=O)(=O)N4CCOCC4)c3)CC2)cc1	Pf growth 96h inconclusive (no result: Pf growth 48h)
O=C(CSc1cccc[n+]1[O-])Nc1cc(S(=O)(=O)N2CCOCC2)ccc1Cl	none
c1ccc(-c2csc(N3CCCCCC3)n2)cc1	Shiga toxin inh active, CHX counter 33
CC(C)N(CCO)C(=O)CCc1nnc(Cc2cccc(C(F)(F)F)c2)o1	CHX counter 19, Pf growth 96h inconclusive
CCN1CCN(C(=O)CN(c2ccc(F)c(Cl)c2)S(C)(=O)=O)CC1	Pf growth 48h inconclusive, Pf growth 96h inconclusive (no result: NS1 function inh)
COC(=O)c1ccccc1NC(=O)CSc1nnc(-c2cccc(NC(C)=O)c2)n1C	none (no result: Pf growth 96h)
CC(C)NC(=O)Nc1cccc2c1O[C@H](CN(C)C(=O)Nc1ccccc1)[C@@H](C)CN([C@H](C)CO)C2=O	none (no result: Shiga toxin inh, Pf growth 48h, CHX counter, NS1 function inh, Pf growth 96h)
CC(C)CNC(=O)/C(C#N)=C1\N=C(NC(=O)c2ccco2)c2ccccc21	Pf growth 48h inconclusive, CHX counter 12.4, Pf growth 96h inconclusive
COc1ccc(-c2onc3ccc(Cl)cc23)cc1OC	none (no result: Shiga toxin inh, Pf growth 48h, CHX counter, Pf growth 96h, SARS PLpro yeast)
O=C(Nc1ccccc1)c1ccc(N2CCN(c3ccccc3)CC2)c(S(=O)(=O)N2CCOCC2)c1	Pf growth 96h 4.15µM (no result: Pf growth 48h)
COc1cc(/C=C2\SC(=S)N(NC(=O)c3ccc(O)cc3)C2=O)ccc1O	none
COc1ccc(N=Cc2cc(Cc3ccccc3Cl)cc([N+](=O)[O-])c2O)cc1OC	Pf growth 48h inconclusive (no result: NS1 function inh)
CCOc1ccc2ncc(S(=O)(=O)c3ccc(C)cc3)c(N3CCC4(CC3)OCCO4)c2c1	Pf growth 48h 12µM, Pf growth 96h 7.4µM
CC1CCN(S(=O)(=O)c2ccc3ncn(CC(=O)N(C)Cc4ccccc4)c(=O)c3c2)CC1	Pf growth 48h inconclusive, Pf growth 96h 15µM
O=C(CSc1nc2ccccc2c(=O)n1-c1ccc(F)cc1)NC1CCS(=O)(=O)C1 (stereo not given)	none (no result: Shiga toxin inh, CHX counter, NS1 function inh)
COc1cccc(CN2CC(C(=O)NCc3ccc(Cl)s3)CCC2=O)c1 (stereo not given)	Pf growth 48h inconclusive
CCc1ccc(OCC(=O)NC(=S)Nc2cccc(CO)c2)c(Br)c1	CHX counter 22 (no result: Pf growth 96h)
CC(C)(C)NC(=O)C(c1ccccc1)N(C(=O)CNC(=O)c1cccs1)c1cccnc1 (stereo not given)	none
CCOc1ccc2c(c1)C(C)=CC(C)(C)N2C(=O)Nc1ccccc1	CHX counter 29, Pf growth 96h 15µM (no result: Pf growth 48h)
Cc1cc(C)c2cc(CN(CCCO)S(=O)(=O)c3ccccc3F)c(=O)[nH]c2c1	none

Screening data as filed in PubChem BioAssay.
